Most compounds without a hit are left out; they make up all but 5.5% or so of the library.
uPA surface inh – inhibitors of cell surface uPA generation; cell surface uPA generation assay, qHTS; Potency, µM (series often up to 38.3 µM), usual class: inhibitors; hit rate 0.31% among 330,000; active = well fitted inhibition curve with a large enough effect; inconclusive = small, poorly fitted or top-dose-only effect; inactive = no such curve, though single readings can be large or run the other way; tested in mouse RAW 264.7 cells; note: nearly all actives have a fitted effect of over 55% in size
VP16 counter – Gal4-VP16 reporter inhibition counter-screen; Drosophila S2 Gal4-VP16 UAS-luciferase, luminescence, 20 h; Potency, µM (top dose mostly 53.6 µM), actives largely listed as inhibitors; hit rate 3.5% among 310,000;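 note: Gal4-VP16 expression switched on by copper sulfate through the metallothionein promoter; nearly all actives have a fitted effect of over 50% in size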
Mito fusion act – blocks mitochondrial division or promotes mitochondrial fusion. Potency, µM (highest dose often 46.1 µM), actives largely listed as activators. hit rate 0.23% among 320,000. S. cerevisiae fusion-defective mutant growth rescue, CellTiterGlo 48 h. AID 485298; note: nearly all actives have a fitted effect of over 45% in size
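Temperature-sensitive fusion-defective S. cerevisiae (e.g. fzo1-1, mgm1-5) were grown with compound in YPEG medium (3% ethanol, 3% glycerol) for 48 hours at 37C. Growth rescue was measured as viability by CellTiterGlo luminescence after 10 minutes at ambient.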
BCR signal inh – blocks chronic active B-cell receptor signaling; ABC-DLBCL IkBa-CBG/CBR reporter, luminescence ratio, 4 h; Potency, µM (highest dose often 46.1 µM), most hits filed as inhibitors; hit rate 0.05% among 340,000; active = well fitted inhibition curve with a large enough effect in the signal ratio, with a control signal flat, not every such curve was filed as active; inconclusive = small, poorly fitted or top-dose-only effect, or effect the other way, or a change in a side signal; the % refers to the signal ratio
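Doxycycline induced both beetle luciferases in TMD8 lymphoma cells; IKK-driven degradation limits the IkappaBalpha-fused green signal, while red luminescence normalises for cell number and nonspecific effects. Compounds tested up to 46 uM, 4 hrs.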
a7 integrin act – activators of alpha7 integrin expression for muscular dystrophy | alpha7betagal myoblasts, beta-gal FDG fluorescence, 48 h | Potency, µM (top dose mostly 38.3 µM), usual class: activators | hit rate 0.064% among 350,000 | AID 624291; note: nearly all actives have a fitted effect of over 60% in size
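Alpha7betagal+/- myoblasts (passage 13) were plated 16-24 hr, then exposed to compounds (1:260 dilution of DMSO stock) for 48 hours at 37C. After MPER lysis, β-galactosidase reporter activity was read as FDG fluorescence (ex 480/em 540) after 30 minutes.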
RORg inh – blocks mouse ROR gamma transcriptional activity; Potency, µM (doses to about 53.6 µM), usual class: inhibitors; P51450; hit rate 5.4% among 310,000; Drosophila S2 Gal4-RORgamma UAS-luciferase reporter, 20 h; note: nearly all actives have a fitted effect of over 60% in size
Target sequence (P51450 whole entry, looked up, the tested form may be a part): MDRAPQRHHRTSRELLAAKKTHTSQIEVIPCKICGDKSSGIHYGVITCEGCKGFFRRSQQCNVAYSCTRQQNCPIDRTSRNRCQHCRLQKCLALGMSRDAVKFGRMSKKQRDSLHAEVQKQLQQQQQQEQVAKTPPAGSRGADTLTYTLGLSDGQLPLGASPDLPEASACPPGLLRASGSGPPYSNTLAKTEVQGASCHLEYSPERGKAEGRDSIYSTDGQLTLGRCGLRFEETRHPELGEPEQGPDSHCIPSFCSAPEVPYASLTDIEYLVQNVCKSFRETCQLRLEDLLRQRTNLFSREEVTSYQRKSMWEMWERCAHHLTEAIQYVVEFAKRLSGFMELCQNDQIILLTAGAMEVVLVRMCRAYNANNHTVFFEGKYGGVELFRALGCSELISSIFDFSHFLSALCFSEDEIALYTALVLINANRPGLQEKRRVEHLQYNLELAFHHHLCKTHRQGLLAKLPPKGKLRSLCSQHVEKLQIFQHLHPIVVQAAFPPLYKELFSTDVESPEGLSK
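Schneider cells (Drosophila), stable Gal4 DBD–ROR gamma + UAS-luc; 1 hr cmpd preincubation; Cu2+ induction 700 uM final; 20 hr ambient; luminescence.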
Hits are given with their value; i = inactive; ? = inconclusive; nt = not tested or not shown; ! = not confirmed by another sample; [ ] = another dose, or the depositor's remark. Unless noted, calls come from the whole dose curve; as a rule, active = well fitted curve in the direction sought with a large enough effect; inconclusive = small, poorly fitted or top-dose-only effect, or another doubt; inactive = no such curve, though single readings can be large; an effect the other way counts as inactive or inconclusive.

SMILES	uPA surface inh	VP16 counter	Mito fusion act	BCR signal inh	a7 integrin act	RORg inh
CCc1ccc2c(c1)/C(=C/C(=O)c1cccs1)C(=O)N2	i	10µM	i	?	i[7.66 µM]	5.6µM
C[N+](C)(C)CC[N+]1(C)Cc2c(Cl)c(Cl)c(Cl)c(Cl)c2C1	nt	i	nt	nt	nt	i
COc1ccc(-c2n[nH]c(=S)n2-c2ccc3c(c2)OCCO3)cc1	i	?	i	?	i	2.82µM
COc1ccc(C(CNC(=O)c2oc3c(Cl)cccc3c2C)N2CCCC2)cc1 (stereo not given)	i	nt	i	?	i	nt
COc1cc([N+](=O)[O-])c(OC)cc1SCc1n[nH]c(=S)n1-c1ccc(F)cc1	i	i	i	?	i	i
COC(C/C=C/C(=O)[C@H](C)OCc1ccccc1)OC	11µM	nt	nt	nt	i	nt
CNC(=O)c1ccsc1NC(=O)CS(=O)(=O)c1ccc(F)cc1	nt	nt	nt	nt	i	nt
O=C(Nc1cc(C(F)(F)F)ccc1Cl)c1cc(S(=O)(=O)NCc2ccccc2)ccc1F	nt	nt	nt	i	nt	nt
O=C(N/N=C/c1cccnc1)c1cc(-c2cccs2)nc2ccccc12	i	i	i	i	i	i
CC(C)c1ccc(N=C2NN=C(c3cccs3)CS2)cc1	i	?	i	i	i	13µM
Cc1cc(C)c(S(=O)(=O)NCC(c2ccco2)N2CCOCC2)c(C)c1 (stereo not given)	nt	nt	nt	i	nt	nt
C#CCOc1c(Cl)cc(/C=N/NC(N)=S)cc1OCC	i	?	i	?	i	14µM
Cn1cccc1/C=N/NC(=O)c1ccncc1	i	i	i	i	i	?
S=C(c1ccc(N2CCCC2)cc1)N1CCCCC1	i	?	i	i	i	8.9µM
CC(C)=CCC/C(C)=C/C=N/NC(=O)c1ccccc1[N+](=O)[O-]	i	11.2µM	i	i	i	6.31µM
OCc1cn(Cc2ccc(O)c3ncccc23)cn1	nt	nt	i	i	nt	nt
O=C/C(=C\Nc1ccc(Cl)cn1)c1nc2ccccc2o1	i	22µM	i	?	i	14µM
CC(C)C(=O)NC(=S)Nc1ccc(S(=O)(=O)Nc2ccccc2)cc1	i	i	i	i	i	i
O=C(c1cc(=O)[nH]c2ccccc12)N(Cc1nnc(-c2ccccc2Cl)o1)C1CC1	i	nt	i	i	i	nt
COc1nc(C)ccc1-c1noc(-c2cccs2)n1	i	?	i	?	i	1.78µM
O=C(OCn1ncc(Cl)c(Cl)c1=O)c1ccccc1Cl	i	13µM	i	?	i	i
O=C(CNC(=O)c1ccc(OC(F)F)cc1)Nc1cccc(S(=O)(=O)N2CCCC2)c1	i	nt	i	i	i	nt
Cc1cc(C)cc(OCC(=O)OC/C(O)=C(\C#N)c2nc3ccccc3[nH]2)c1	i	16µM	i	i	i	13µM
O=C(NCc1ccncc1)C(=O)Nc1nc(C23CC4CC(CC(C4)C2)C3)cs1	i	i	i	?	i	i[10 µM]
O=C1CC(NS(=O)(=O)c2ccc([N+](=O)[O-])cc2)CN1c1ccc(Cl)cc1 (stereo not given)	i	nt	i	i	i	nt
SMILES	uPA surface inh	VP16 counter	Mito fusion act	BCR signal inh	a7 integrin act	RORg inh
CCCNC(=O)C(Cc1ccccc1)NC(=O)Cc1ccccc1 (stereo not given)	i	nt	i	i	i	nt
Cc1ccc2nc(NC(=O)c3ccc(-c4nc5ccccc5s4)s3)sc2c1	i	i	i	i	i	7.94µM
Cc1ccc(S(=O)(=O)N2CCC(NC(=O)c3cccnc3)CC2)cc1Cl	i	i	i	i	i	i
C=CCC(C)(O)c1cccc(C(F)(F)F)c1 (stereo not given)	nt	i	nt	nt	nt	i
CC(C)(C)Cc1nnc(NC(=O)c2ccco2)s1	i	i	i	?	i	i
O=C(NNC(=O)c1ccc([N+](=O)[O-])o1)c1ccccc1	i	18µM	i	?	i	11µM
CC(=O)CCC(=O)O	nt	i	nt	nt	nt	i[10 µM]
COc1ccccc1NC(=O)CSC1=Nc2ccccc2C2=NC(CCC(=O)NCc3cccs3)C(=O)N12 (stereo not given)	nt	nt	nt	i	nt	nt
COC(=O)NC(=S)Nc1ccc(Oc2ccc(Cl)cc2)c(Cl)c1	i	5.01µM	i	i	i	4.47µM
c1ccc(-c2nc(-c3ccccc3)c(Nc3ccc4ccccc4c3)o2)cc1	nt	i	nt	nt	nt	i
O=C(Nc1cc(Cl)ccc1Cl)C1Cc2ccccc2O/C1=N\O (stereo not given)	i	i	i	i	i	i
CC(/C=C/C=C(C)/C=C/C(=O)O)=C\C=C\C=C(C)\C=C\C=C(C)\C=C\C(=O)O	nt	i	nt	nt	nt	i
COc1cc(OC)c(-n2cc(-c3ccc(OC)c(OC)c3)[nH]c2=S)cc1Cl	i	16µM	i	?	i	7.9µM
CC(NC(=S)Nc1ccccc1Cl)C(c1cccs1)N1CCCC1 (stereo not given)	i	?	i	i	i	7.94µM
COc1cc(/C=N/Nc2nc3ccccc3o2)cc(OC)c1O	i	?	i	?	i	?
O=C(CSc1nnc(C2CC2)n1C1CC1)c1cccs1	i	nt	nt	?	10µM	nt
O=C/C(=C\Nc1ccc(S(=O)(=O)CCO)cc1)c1nc2cc(Cl)ccc2o1	i	i	i	i	i	8.9µM
N#CCCn1c(=O)c(-c2cccc(C#N)c2)nc2cnc(Oc3cccc(Cl)c3)nc21	nt	i	nt	nt	nt	i
COc1ccc(N2CCN(c3ncnc4c3[nH]c3ccccc34)CC2)cc1	i	7.08µM	i	nt	i	?
Cc1ccc(C)c(SCC(=O)OC/C(O)=C(\C#N)c2nc3ccccc3[nH]2)c1	i	?	i	i	i	10µM
COc1ccc(NC(=S)Nc2ccccc2)cn1	i	i	i	i	i	i
O=C(Cc1ccccc1Nc1c(Cl)cccc1Cl)OCO/N=[N+](\[O-])N1CCCC1	nt	18µM	nt	nt	nt	?
O=C(O)c1cc(O)c2c(c1)C(=O)c1cc(O)cc(O)c1C2=O	?	?	i	i	i	6.31µM!
CC(=O)N(C)c1ccc(OCC(O)Cn2c(C)nc3ccccc32)cc1 (stereo not given)	i	16µM	i	?	i	i
C[C@H]1[C@H]2CC[C@H]3C4CC=C5C[C@@H](N(C)C)CC[C@]5(C)C4CC[C@]23CN1C (stereo not given in full)	nt	i	nt	nt	nt	i
SMILES	uPA surface inh	VP16 counter	Mito fusion act	BCR signal inh	a7 integrin act	RORg inh
CC(C)CCNC(=S)Nc1ccccn1	i	4µM	i	i	i	0.56µM
CCNC(=S)Nc1ccc(C)c(Cl)c1	i	?	i	i	i	7.1µM
Cc1ccc(NC(=S)NNC(=O)c2ccccc2O)c(C)c1	i	i	i	?	i	i
CCN(CC(=O)NCCc1ccc(Cl)cc1)Cc1nc2ccccc2c(=O)[nH]1	i	?	i	i	i	2.24µM
Cc1ccc(-c2csc(Nc3ccccn3)n2)cc1	i	?	i	?	i	i[1.91 µM]
Cc1cc(C)nc(/N=C2/NC(=O)CS2)n1	i	i	i	i	i	i
Cc1ccc2nc(-c3ccccn3)cc(C(=O)NCCc3ccc(F)cc3)c2c1	i	i	i	i	i	10µM

Source: PubChem BioAssay (National Center for Advancing Translational Sciences (NCATS))
